Assay results reported in PubChem BioAssay AID1159580 (chemical genetic matrix, 2015).
Values joined by “and” are separate entries in the source; they are usually repeats but may differ in a detail not shown here. Equal values may be shown once. Out of some 5,500 compounds screened, about 2,000 (36%) were called active. Inconclusive results (about 18%) are left out. No stated cut-off is given here; in the data, active means normalized growth mostly below about 0.91 (no sharp cut-off); inconclusive means no clear call, values can overlap the other calls; inactive means mostly above about 0.92. The list shows a part of the results.

Assay: chemical genetic growth profiling, strain panel (AID 1159580);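 further: tested at 20 µM; growth read once vehicle control cultures reached saturation at 30 °C; 1 = growth at the plate median or of vehicle wells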
Conditions: S. cerevisiae deletion strains, growth OD

## CC(C)=CCOc1c2occc2cc2ccc(=O)oc12
Locus YAL013W, strain DEP1, stronger effect = lower value
  normalized growth: 0.734 (active)
Locus YAL021C, strain ccr4, stronger effect = lower value
  normalized growth: 0.963 (inactive)
Locus YAL026C, strain drs2, stronger effect = lower value
  normalized growth: 0.874 (active)
Locus YAL030W, strain snc1, stronger effect = lower value
  normalized growth: 0.928 (active)
Locus YBL061C, strain skt5, stronger effect = lower value
  normalized growth: 0.892 (active)
Locus YBR009C, strain hhf1, stronger effect = lower value
  normalized growth: 0.851 (active)
Locus YBR021W, strain FUR4, stronger effect = lower value
  normalized growth: 0.74 (active)
Locus YBR023C, strain chs3, stronger effect = lower value
  normalized growth: 0.864 (active)
Locus YBR171W, strain sec66, stronger effect = lower value
  normalized growth: 0.865 (active)
Locus YBR229C, strain ROT2, stronger effect = lower value
  normalized growth: 0.896 (active)
Locus YBR231C, strain swc5, stronger effect = lower value
  normalized growth: 0.922 (inactive)
Locus YBR279W, strain paf1, stronger effect = lower value
  normalized growth: 0.921 (active)
Locus YCL011C, strain gbp2, stronger effect = lower value
  normalized growth: 0.849 (active)
Locus YCL016C, strain dcc1, stronger effect = lower value
  normalized growth: 0.859 (active)
Locus YCL029C, strain bik1, stronger effect = lower value
  normalized growth: 0.804 (active)
Locus YCL061C, strain MRC1, stronger effect = lower value
  normalized growth: 0.876 (active)
Locus YCL069W, strain vba3, stronger effect = lower value
  normalized growth: 0.912 (active)
Locus YCR088W, strain abp1, stronger effect = lower value
  normalized growth: 0.928 (inactive)
Locus YDL005C, strain med2, stronger effect = lower value
  normalized growth: 0.947 (inactive)
Locus YDL035C, strain GPR1, stronger effect = lower value
  normalized growth: 0.857 (active)
Locus YDL040C, strain nat1, stronger effect = lower value
  normalized growth: 0.934 (inactive)
Locus YDL074C, strain BRE1, stronger effect = lower value
  normalized growth: 0.606 (active)
Locus YDL101C, strain DUN1, stronger effect = lower value
  normalized growth: 0.559 (active)
Locus YDL185W, strain tfp1, stronger effect = lower value
  normalized growth: 0.875 (active)
Locus YDL192W, strain arf1, stronger effect = lower value
  normalized growth: 0.67 (active)
Locus YDR001C, strain nth1, stronger effect = lower value
  normalized growth: 0.899 (active)
Locus YDR069C, strain doa4, stronger effect = lower value
  normalized growth: 0.923 (inactive)
Locus YDR101C, strain arx1, stronger effect = lower value
  normalized growth: 0.808 (active)
Locus YDR137W, strain rgp1, stronger effect = lower value
  normalized growth: 0.729 (active)
Locus YDR150W, strain NUM1, stronger effect = lower value
  normalized growth: 0.899 (active)
Locus YDR159W, strain sac3, stronger effect = lower value
  normalized growth: 0.944 (inactive)
Locus YDR162C, strain NBP2, stronger effect = lower value
  normalized growth: 0.507 (active)
Locus YDR195W, strain ref2
  normalized growth: 1.07 (inactive)
Locus YDR297W, strain sur2, stronger effect = lower value
  normalized growth: 0.926 (inactive)
Locus YDR318W, strain mcm21, stronger effect = lower value
  normalized growth: 0.649 (active)
Locus YDR334W, strain swr1, stronger effect = lower value
  normalized growth: 0.892 (active)
Locus YDR335W, strain msn5, stronger effect = lower value
  normalized growth: 0.942 (inactive)
Locus YDR388W, stronger effect = lower value
  normalized growth: 0.837 (active)
Locus YDR392W, strain spt3, stronger effect = lower value
  normalized growth: 0.353 (active)
Locus YDR502C, strain sam2, stronger effect = lower value
  normalized growth: 0.736 (active)
Locus YEL003W, strain gim4, stronger effect = lower value
  normalized growth: 0.929 (inactive)
Locus YEL037C, strain rad23, stronger effect = lower value
  normalized growth: 0.937 (inactive)
Locus YEL061C, strain CIN8 (second series), stronger effect = lower value
  normalized growth: 0.929 (inactive)
Locus YER015W, strain faa2, stronger effect = lower value
  normalized growth: 0.935 (inactive)
Locus YER016W, strain bim1, stronger effect = lower value
  normalized growth: 0.927 (inactive)
Locus YER110C, stronger effect = lower value
  normalized growth: 0.728 (active)
Locus YER111C, strain swi4, stronger effect = lower value
  normalized growth: 0.929 (inactive)
Locus YER155C, strain BEM2 (second series), stronger effect = lower value
  normalized growth: 0.509 (active)
Locus YER155C, strain BEM2, stronger effect = lower value
  normalized growth: 0.575 (active)
Locus YER167W, strain BCK2, stronger effect = lower value
  normalized growth: 0.722 (active)
Locus YFR010W, strain ubp6, stronger effect = lower value
  normalized growth: 0.938 (inactive)
Locus YGL078C, strain dbp3, stronger effect = lower value
  normalized growth: 0.92 (active)
Locus YGL086W, strain mad1, stronger effect = lower value
  normalized growth: 0.678 (active)
Locus YGL167C, strain pmr1, stronger effect = lower value
  normalized growth: 0.887 (active)
Locus YGL173C, strain kem1, stronger effect = lower value
  normalized growth: 0.885 (active)
Locus YGL227W, strain vid30, stronger effect = lower value
  normalized growth: 0.918 (inactive)
Locus YGL240W, strain doc1, stronger effect = lower value
  normalized growth: 0.741 (active)
Locus YGL248W, strain PDE1, stronger effect = lower value
  normalized growth: 0.672 (active)
Locus YGL253W, strain hxk2, stronger effect = lower value
  normalized growth: 0.807 (active)
Locus YGR135W, strain pre9, stronger effect = lower value
  normalized growth: 0.666 (active)
Locus YGR252W, strain gcn5, stronger effect = lower value
  normalized growth: 0.519 (active)
Locus YHR013C, strain ard1, stronger effect = lower value
  normalized growth: 0.87 (inactive)
Locus YHR027C, strain rpn1, stronger effect = lower value
  normalized growth: 0.954 (inactive)
Locus YHR030C, strain SLT2, stronger effect = lower value
  normalized growth: 0.978 (inactive)
Locus YHR079C, strain IRE1 (second series), stronger effect = lower value
  normalized growth: 0.856 (active)
Locus YHR079C, strain IRE1, stronger effect = lower value
  normalized growth: 0.975 (inactive)
Locus YHR094C, strain hxt1, stronger effect = lower value
  normalized growth: 0.821 (active)
Locus YHR129C, strain ARP1, stronger effect = lower value
  normalized growth: 0.652 (active)
Locus YHR142W, strain chs7, stronger effect = lower value
  normalized growth: 0.679 (active)
Locus YHR200W, strain rpn10, stronger effect = lower value
  normalized growth: 0.822 (active)
Locus YIL066C, strain RNR3, stronger effect = lower value
  normalized growth: 0.697 (active)
Locus YIL073C, strain SPO22, stronger effect = lower value
  normalized growth: 0.792 (inactive)
Locus YIL125W, strain kgd1, stronger effect = lower value
  normalized growth: 0.895 (active)
Locus YIR030C, strain dcg1, stronger effect = lower value
  normalized growth: 0.842 (active)
Locus YJL092W, strain hpr5, stronger effect = lower value
  normalized growth: 0.9 (active)
Locus YJL095W, strain BCK1 (second series), stronger effect = lower value
  normalized growth: 0.898 (active)
Locus YJL095W, strain BCK1, stronger effect = lower value
  normalized growth: 0.297 (active) and 0.984 (inactive)
Locus YJL115W, strain asf1, stronger effect = lower value
  normalized growth: 0.922 (inactive)
Locus YJL129C, strain trk1, stronger effect = lower value
  normalized growth: 0.774 (active)
Locus YJL134W, strain LCB3, stronger effect = lower value
  normalized growth: 0.895 (active)
Locus YJL154C, strain vps35, stronger effect = lower value
  normalized growth: 0.935 (inactive)
Locus YJL164C, strain tpk1, stronger effect = lower value
  normalized growth: 0.859 (active)
Locus YJL166W, strain qcr8, stronger effect = lower value
  normalized growth: 0.895 (active)
Locus YJL168C, strain set2, stronger effect = lower value
  normalized growth: 0.875 (active)
Locus YJL187C, strain SWE1 (second series), stronger effect = lower value
  normalized growth: 0.739 (active)
Locus YJL187C, strain SWE1, stronger effect = lower value
  normalized growth: 0.929 (inactive)
Locus YJR043C, strain POL32, stronger effect = lower value
  normalized growth: 0.742 (active)
